Bioassay records from PubChem.
A selection: hits, their analogues and other compounds. The true share with any hit is near 1.4%.
TrxR1 substrate: is turned over as a substrate by rat TrxR1; O89049; purified TrxR1 substrate turnover, NADPH consumption readout; Potency, µM (highest dose often 114 µM); 0.01% of 390,000 active; also: nearly all actives have a fitted effect of over 50% in size
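Rat TrxR1, dispensed at 90 nM, was prereduced with 400 uM NADPH (final) for 5 min at ~22 deg C, then incubated with compound 15 min before 400 uM selenite. A first-read NADPH fluorescence drop versus no-compound background flagged substrates.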
GLS inh: blocks human kidney-isoform glutaminase activity; O94925; GLS enzymatic activity, qHTS titration; Potency, µM (doses to about 45.5 µM), actives largely listed as inhibitors; 0.21% of 410,000 active
Target sequence (O94925 whole entry, looked up, canonical isoform): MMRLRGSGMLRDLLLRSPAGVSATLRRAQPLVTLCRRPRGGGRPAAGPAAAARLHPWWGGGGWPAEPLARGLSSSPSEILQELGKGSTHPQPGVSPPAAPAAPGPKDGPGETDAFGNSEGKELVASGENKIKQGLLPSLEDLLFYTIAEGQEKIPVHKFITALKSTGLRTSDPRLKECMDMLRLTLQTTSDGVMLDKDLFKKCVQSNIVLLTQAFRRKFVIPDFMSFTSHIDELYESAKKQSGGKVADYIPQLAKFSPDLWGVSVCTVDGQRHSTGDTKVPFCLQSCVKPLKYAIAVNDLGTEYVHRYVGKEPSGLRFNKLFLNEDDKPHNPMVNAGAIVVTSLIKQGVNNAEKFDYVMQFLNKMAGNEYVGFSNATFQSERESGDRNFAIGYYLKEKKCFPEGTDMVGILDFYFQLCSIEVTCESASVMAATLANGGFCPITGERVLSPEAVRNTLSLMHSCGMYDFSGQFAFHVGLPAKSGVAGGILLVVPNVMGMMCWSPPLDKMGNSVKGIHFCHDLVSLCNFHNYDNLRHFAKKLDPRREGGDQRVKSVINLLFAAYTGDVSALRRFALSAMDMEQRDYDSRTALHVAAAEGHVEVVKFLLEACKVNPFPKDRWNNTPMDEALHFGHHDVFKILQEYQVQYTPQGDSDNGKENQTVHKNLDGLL
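Coupled fluorescence readout: glutamate oxidase/HRP/Amplex Red detect glutamate formed by hKGA from L-glutamine (1 mM solution added). Buffer 45 mM KH2PO4 pH 8.2, 0.02% Tween-20; reads at t0 and 30 min RT.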
PKM2 act: PKM2 (human) enzyme activation; P14618; purified PKM2, Kinase-Glo ATP luminescence, activation; response scale: 0% is enzyme alone, no compound; Potency, µM (doses to about 57.5 µM), most hits filed as activators; 0.34% of 260,000 active; AID 1631; also: nearly all actives have a fitted effect of over 55% in size
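Purified hPK-M2 (>95% pure) converted ADP (0.1 mM final) to ATP with 0.5 mM PEP in 50 mM imidazole pH7.2, KCl, MgCl2, Tween 20, BSA; 1 h at room temperature. ATP detected by Kinase-Glo luminescence.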
rTrxR1 inhibitor: inhibitors of rat thioredoxin reductase 1 | O89049 | recombinant rTrxR1, NADPH fluorescence consumption, selenite substrate | Potency, µM (highest dose often 114 µM), usual class: inhibitors | 1% of 390,000 active | AID 588453; also: nearly all actives have a fitted effect of over 65% in size
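Rat TrxR1 (90 nM in the dispensed reagent) was pre-reduced with 400 uM NADPH for 5 min at room temperature, then incubated with compound for 15 min. After 400 uM selenite was added, NADPH fluorescence (Ex 340/Em 450 nm) was followed for 8 min.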
LDHA inh: blocks human lactate dehydrogenase A | purified LDHA, NADH/diaphorase-resazurin fluorescence; hits give low values | activity change, % (values are at about 110 or 230 µM) | 0.15% of 480,000 active | AID 1347041; in the data active = activity change below about -30%; inconclusive = mostly about -25% to -30%
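Human LDH5 (2 nM) was incubated with 0.06 mM NADH and 0.2 mM pyruvate for 5 min at room temperature in Tris pH 7.4. Remaining NADH was coupled through diaphorase/resazurin, and resorufin fluorescence was read at 0 and 20 min.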
mIDH1 inhibitor: inhibitors of human mutant IDH1 R132H; O75874; IDH1-R132H enzyme, NADPH consumption, diaphorase/resazurin fluorescence; Potency, µM (highest dose often 76.6 µM), hits mostly inhibitors; 0.093% of 390,000 active; also: nearly all actives have a fitted effect of over 65% in size
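IDH1-R132H (0.5 ug/mL dispensed) in pH 7.5 Tris buffer was preincubated 30 min with compound, then given a substrate mix of 0.016 mM NADPH and 2 mM alpha-KG for 80 min at room temperature; remaining NADPH was read by diaphorase/resazurin fluorescence.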
Hits are given with their value; i = inactive; ? = inconclusive; nt = no result given; ! = repeats disagree; [ ] = dose if it differs, or a comment. Unless noted, calls follow the shape of the dose curve; as a rule, active = well fitted curve in the direction sought with a large enough effect; inconclusive = small, poorly fitted or top-dose-only effect, or another doubt; inactive = no such curve, though single readings can be large; an effect the other way counts as inactive or inconclusive.

SMILES	TrxR1 substrate	GLS inh	PKM2 act	rTrxR1 inhibitor	LDHA inh	mIDH1 inhibitor
Cc1nc(S/C(=C\c2ccc(OCc3ccccc3Cl)cc2)C(=O)O)n[nH]1	i	i	i	i	i	i
CCc1cc(OCCN(C)C)ccc1Cl	i	i	i	i	-35	i
COc1ccc(S(=O)(=O)Nc2ccc(Nc3nc(C)cc(N(C)C)n3)cc2)cc1C	nt	nt	nt	nt	i	nt
Cc1ccc2cc(CN(CCCN3CCOCC3)C(c3nnnn3Cc3ccco3)C(C)C)c(=O)[nH]c2c1C (stereo not given)	i	i	nt	10µM	i	i
CCCCCCCCCCCCCC[N+](C)(C)Cc1ccccc1	i	i	nt	i	i	nt
CC(Oc1c(F)c(F)c(F)c(F)c1F)C(=O)c1c[nH]c2ccccc12 (stereo not given)	nt	nt	nt	nt	i	nt
CCCC1=C(C(=O)OCC)C(c2ccc(C)cc2)C(C#N)=C(N)O1 (stereo not given)	nt	nt	nt	nt	i	nt
CCCCC(=O)N/N=C/c1ccc(-c2ccc([N+](=O)[O-])cc2)o1	i	i	i	i	i	i
CCOc1ccc(C(c2c(O)nc(SC)n(C)c2=O)c2c(O)nc(SC)n(C)c2=O)cc1	i	i	i	8.9µM	i	i
O=C(CN1CCN(S(=O)(=O)c2ccccc2F)CC1)N1CCc2ccccc2C1	i	i	nt	i	-46.9	i
Cc1nc(NC2CCCC2)sc1C(=O)Nc1ccccc1	nt	nt	nt	nt	i	nt
CCC(CC)NC(=O)CN1CCN(c2ccc(C(F)(F)F)cn2)CC1	nt	nt	nt	nt	i	nt
C=CC(=O)N1C/C(=C/c2ccccc2)C(=O)/C(=C\c2ccccc2)C1	i[11.4 µM]	i	nt	3.98µM	i	i
C/C(=N\NC(=S)NCc1ccccc1)c1ccco1	i	i	i	79µM	i	i
CC(C)(C=O)C1=CC(=O)c2ccccc2C1=O	i	?	i	45µM	i	i
Oc1ccc(N=Nc2cccc(Cl)c2)cc1C=Nc1ccc(N2CCOCC2)cc1	i	?	i	i	i	i
CC(C)(C)OC(=O)N1CC=C2C(C#N)=C(N)C(C#N)(C#N)[C@H](c3cccnc3)[C@H]2C1	i	i	i	39.8µM	i	?
CCOc1ccccc1NC(=O)c1nc(S(=O)(=O)Cc2cccc(C)c2)ncc1Cl	i	i	nt	7.08µM	i	i
Cc1ccnc(SCc2cc(=O)c(OC(=O)c3ccc(S(=O)(=O)N(C)C)cc3)co2)n1	i	i	?	10µM	i	i
Cc1ccc(NS(=O)(=O)c2ccc3c(c2)CC(=O)N3)cc1C	i	i	14.1µM	i	i	i
Fc1ccc2[nH]c3c(NCCN4CCOCC4)ncnc3c2c1	i	i	i	i	-34.8	i
O=S(=O)(NCC(c1cccs1)S(=O)(=O)c1ccccc1)c1ccc(F)cc1 (stereo not given)	i	i	nt	13µM	i	i
O=C(CCl)N(C/C=C/c1ccccc1)c1ccc2c(c1)OCCO2	i	i	i	7.94µM	i	i
CN(C)C(=O)COc1ccccc1-c1noc(-c2ccc(S(=O)(=O)NC3CC3)o2)n1	nt	nt	nt	nt	i	nt
O=C1S/C(=C\c2ccc(N3CCOCC3)o2)C(=O)N1Cc1c(F)cccc1Cl	i	?	2.5µM	2.5µM	i	i
SMILES	TrxR1 substrate	GLS inh	PKM2 act	rTrxR1 inhibitor	LDHA inh	mIDH1 inhibitor
CC(=O)Nc1ccc(NC2=C(C(N)=O)S(=O)(=O)c3ccccc32)cc1	nt	nt	nt	nt	i	nt
COc1ccc(C(=O)C(CN2CCOCC2)c2ccccc2)cc1 (stereo not given)	i	i	i	i	i	i
COc1ccc(CNC(C)C)c2ccccc12	nt	nt	nt	nt	i	nt
O=C1/C(=C/N(C(=O)c2ccco2)c2ccc(Cl)cc2)Sc2ccccc21	i	i	i	40µM	i	i
CC(C)CC(=O)Nc1cccc(C(=O)Nc2cccc(C(=O)O)c2)c1	nt	nt	nt	nt	i	nt
COc1ccc2nc(N3C(=O)C(O)=C(C(=O)c4ccco4)C3c3ccc(C)o3)sc2c1 (stereo not given)	i	10µM	nt	i	i	i
CC(C)c1ccc(CN(c2ccc3nnc(C(F)(F)F)n3n2)C2CC2)cc1	nt	nt	nt	nt	i	nt
